SW480 rerep – DNA re-replication induction in SW480 cells. SW480 DNA re-replication, Hoechst DNA content imaging, 48 h. Potency, µM (top dose mostly 46.1 µM), for inactives: at the highest dose re-replication activation, actives largely listed as activators. AID 624297. hit rate 1.8% among 340,000; note: % of control where 0% means no effect; nearly all actives have a fitted effect of over 55% in size
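Quantitative HTS format with DMSO vehicle controls; 48 hr drug incubation at 37 C, then 40 min Hoechst staining and scanning imager measurement at 405 nm excitation.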
HT1080-NT tox – kills 2HG-producing HT-1080-NT fibrosarcoma cells | HT-1080-NT fibrosarcoma viability, CellTiter-Glo ATP luminescence, 48 h | Potency, µM (highest dose often 46.1 µM), for inactives: at the highest dose activity, negative = less viability, usual class: cytotoxic | hit rate 1.6% among 360,000;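 note: NT is the 2HG producing partner of a matched IDH1 knockdown line; 0% = DMSO-treated cells and -100% = media-only wells without cells; nearly all actives have a fitted effect of over 55% in size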
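Read-out is CellTiter-Glo luminescence after 10 minutes at room temperature, following 48 hours' compound treatment of HT-1080-NT cells (750 cells/well, RPMI, 5% FBS, 37 degrees C).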
HT1080 IDH1KD tx – toxicity to HT-1080 IDH1 knockdown cells (counter line); HT-1080 IDH1 knockdown viability, ATP luminescence, 48 h; Potency, µM (series often up to 46.1 µM), inactives show at the highest dose activity, negative = toxicity, most hits filed as cytotoxic; hit rate 2% among 360,000; AID 686971;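 note: 0% = DMSO wells and -100% = cell-free medium wells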
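Cytotoxicity counter-line: IDH1KD HT-1080, 48 h, CellTiter-Glo. Curves classed by r2, magnitude and activity.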
KB-3-1 cytotox – kills parental KB-3-1 adenocarcinoma cells; KB-3-1 viability, CellTiter-Glo ATP luminescence, 72 h; Potency, µM (series often up to 46.1 µM), usual class: cytotoxic; hit rate 1.4% among 400,000; AID 1347075; note: % is set by controls: 0 for no effect and ±100 for the full control effect; nearly all actives have a fitted effect of over 60% in size
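Multi-concentration cytotoxicity screen in KB-3-1 cells grown in DMEM lacking phenol red with 10% FBS. After 72 h at 37 °C with compound, ATP-dependent luminescence was recorded.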
KB-V1 MDR tox – KB-V1 MDR subline cytotoxicity. KB-V1 MDR cells viability, CellTiter-Glo, 72 h. Potency, µM (doses to about 46.1 µM), actives largely listed as cytotoxic. hit rate 3.4% among 400,000; note: % is set by controls: 0 for no effect and ±100 for the full control effect; nearly all actives have a fitted effect of over 60% in size
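Compound-treated KB-V1 multidrug-resistant cells, 72 h, 37 degrees C; viability by CellTiter-Glo. Fitted qHTS curves give the values.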
MCF10A rereplic – DNA re-replication induction in MCF 10a cells | AID 624296 | MCF 10A DNA re-replication, Hoechst nuclear intensity, 48 h | Potency, µM (titrated, usually from 46.1 µM), without a hit: at the highest dose activity, positive = re-replication, hits mostly activators | hit rate 2.9% among 350,000; note: % of control where 0% means no effect; nearly all actives have a fitted effect of over 50% in size
* marks the source's active call; other numbers are inactive results; i = inactive; u = inconclusive; x = no result given; [ ] = remark or other dose. This is a sample that favours compounds with a hit; in the whole collection about 7.9% have one here. Calls come from the whole dose curve; as a rule, active = well fitted curve in the direction sought with a large enough effect; inconclusive = small, poorly fitted or top-dose-only effect, or another doubt; inactive = no such curve, though single readings can be large; an effect the other way counts as inactive or inconclusive. Potency is the fitted concentration of half-maximal effect.

SMILES	SW480 rerep	HT1080-NT tox	HT1080 IDH1KD tx	KB-3-1 cytotox	KB-V1 MDR tox	MCF10A rereplic
C[C@@H]1CN([C@@H](C)CO)C(=O)CCCn2nncc2CO[C@H]1CN(C)S(=O)(=O)c1cccc(F)c1	x	0.8%	11.6%	i	i	x
CCOC(=O)c1c(NC(=O)/C=C/c2ccc(OCC)cc2)sc(C)c1C	x	x	x	i	i	x
O=C(Nc1nc2ccc(S(=O)(=O)N3CCCCC3)cc2s1)C1CCCO1 (stereo not given)	u	-0.7%	-21.3%	u	i	12.2%
CC(=O)C1=C(c2ccccc2)OC(N)=C(C#N)C1c1ccccc1C (stereo not given)	-6.5%	9.6%	5.9%	i	i	-0.7%
COc1ccc(NC(=O)Cc2ccsc2)cc1S(=O)(=O)N1CCCCC1	0.4%	7.6%	6.3%	i	20.6µM*	-2.8%
Cc1ccc(-c2nnc(SCC(=O)N/N=C/c3c(C)nn(-c4ccccc4)c3C)n2-c2ccc(C)cc2)cc1	3.9%	-24.4%	-26.4%	u	20.6µM*	-0.8%
Clc1ccc(SCCOCCN2CCc3ccccc3C2)cc1	8.2%	23.1µM*	u	i	i	9.4%
CCOC(=O)c1[nH]c2cc(OC)c(OC)cc2c1NC(=O)CN(C)C1CCCCC1	-0.4%	2.4%	u	u	7.31µM*	9.8%
Cc1cccc(NC(=O)COC(=O)c2nn(-c3ccccc3C(F)(F)F)cc2O)c1C	x	0.2%	-1.1%	i	i	x
O=C(O)C1CC=CCC1C(=O)Nc1ccc(S(=O)(=O)N2CCCc3ccccc32)cc1 (stereo not given)	8.3%	u	5.62µM*	u	i	u
Cc1cccc(N2CCN(CCCNC(=O)c3ccc(NC(=O)C4=CSCCO4)cc3)CC2C)c1 (stereo not given)	u	u	20.6µM*	i	i	u
CC1=Nc2cc(C(=O)NCc3ccco3)ccc2Sc2ccc(C)cc21	1.3µM*	3.66µM*	1.64µM*	u	0.581µM*	1.03µM*
COc1ccc(NC(=O)CSc2nc(C3CC3)nc3ccccc23)cc1	13µM*	u	u	u	u	u
Cc1[nH]nc2c1-c1nc3ccccc3nc1C(C)(C)C2	u	-18.7%	-21.9%	u	18.4µM*	u
CN(C1CCCCC1)S(=O)(=O)c1ccc(=S)[nH]c1	-9.2%	8.4%	8.8%	i	14.6µM*	2.3%
Cc1cccc(-c2nc(CN3CCCC(C(=O)NC4CCCC4)C3)c(C)o2)c1 (stereo not given)	u	u	u	i	9.2µM*	u
CC1CC(NC(=O)c2cc3c(=O)n4ccccc4nc3n2C)CC(C)(C)C1 (stereo not given)	10µM*	11.9%	0.0%	i	u	10.3µM*
Fc1ccc(Oc2nc(-c3ccccc3)nnc2C(F)(F)F)cc1	1.9%	7.1%	17.6%	i	i	u
CCOC(=O)c1sc2ncn(CC(=O)Nc3ccc(C)cc3Br)c(=O)c2c1C	x	x	x	i	i	x
Cc1cc(C)nc(SCNC(=O)c2ccccc2)n1	5.8µM*	5.01µM*	7.08µM*	i	i	u
O=C(CC1Sc2ccccc2NC1=O)Nc1ccccc1[N+](=O)[O-] (stereo not given)	4.6%	-2.8%	-4.6%	i	16.4µM*	9.2%
COc1ccccc1C(=O)N1CCCC(c2nc(-c3cc(OC)c(OC)c(OC)c3)no2)C1 (stereo not given)	-1.4%	6.2%	17.8%	i	4.61µM*	16.4%
CCOCCCNC(=O)C(=O)Nc1c2c(nn1-c1ccccc1)CSC2	x	x	x	i	i	x
Cc1ccc(Sc2ccc(/C=C3/C(=O)NN(c4ccccc4)C3=O)o2)cc1	-1.7%	0.0%	0.7%	i	i	4.8%
COc1cccc(-c2nc(SCC(=O)Nc3ccc4c(c3)OCO4)c(-c3ccccc3)[nH]2)c1	x	x	x	i	u	x
SMILES	SW480 rerep	HT1080-NT tox	HT1080 IDH1KD tx	KB-3-1 cytotox	KB-V1 MDR tox	MCF10A rereplic
Cn1c(=O)c(=O)n(C)c2cc(N3CCCCC3)c(NS(=O)(=O)c3ccc(Br)cc3)cc21	7.31µM*	-1.1%	-11.1%	i	i	-0.6%
Cc1ccc(-c2nn(-c3ccccc3)cc2C(=O)N2CCN(c3ccccn3)CC2)cc1	u	u	u	u	u	-1.1%[9.22 µM]
Cn1c(=O)nc2n(Cc3ccccc3)c3cccc(Cl)c3cc-2c1=O	0.9%	14.8%	20.4%	i	20.6µM*	2.2%
COc1ccccc1N(C)S(=O)(=O)c1ccc(C(=O)N(C)Cc2cccc(OC)c2OC)cc1	x	-2.1%	-1.0%	i	i	x
CCOC(=O)c1c(-c2ccccc2)oc2ccc(N(C(C)=O)S(=O)(=O)c3ccccc3)cc12	x	x	x	i	i	x
O=C(COC(=O)c1cc([N+](=O)[O-])ccc1N1CCOCC1)Nc1ccc(Cl)cc1	1.4%	-18.5%	-2.3%	i	u	12.7%
CN(c1ccc([N+](=O)[O-])cc1C(=O)Nc1ccccc1)C1CCCCC1	8.9%	-23.7%	u	i	13µM*	-0.8%
CC1=C(C(=O)N2CCCCCC2)CC(CC(=O)NC(c2ccccc2)c2ccccc2)C(=O)N1CCC1=CCCCC1 (stereo not given)	x	u	u	u	16.4µM*	x
N#C/C(=C\c1cccn1S(=O)(=O)c1ccccc1)S(=O)(=O)c1ccc(F)cc1	x	6.3%	3.8%	i	i	x
CCCCNc1c(-c2ccc(-c3ccc(C(C)=O)cc3)c(OC)c2)nc2cnccn12	23.1µM*	u	u	i	i	20.6µM*
CCN(CC)S(=O)(=O)c1ccc(C(=O)Nc2nc3c(Cl)cc(Cl)cc3s2)cc1	x	x	x	20.6µM*	i	x
CCOC(=O)N1CCN(c2ccccc2O)CC1	-4.6%	17.8%	11.7%	i	i	10.7%
CCOc1ccc(OCCNC2CCCC2)cc1	-7.9%	-2.2%	-5.0%	i	u	-0.5%
CCc1ccc(C(=O)c2oc3nc(C)cc(C)c3c2N)cc1	16.4µM*	1.2%	u	i	2.59µM*	7.31µM*
COc1ccc2c(c1)C(CC(C)=O)N(c1ccc(-c3cccs3)cc1)C(c1ccsc1)=C2 (stereo not given)	x	-14.3%	-14.7%	10.3µM*	i	x
Cc1ccc2c(c1)c(=O)c(C(=O)c1ccc3c(c1)OCO3)cn2Cc1ccc(Cl)cc1	x	x	x	i	i	x
COCCCNc1nc(SCc2ccccc2)nc2sc3c(c12)CCC3	u	-1.8%	12.3%	i	i	-182.6%[0.0737 µM]
CC(C)NC(=O)OC1CC2CC1[C@H]1CCCCN1C2=O (stereo not given in full)	x	19.8%	5.0%	i	i	x
CN(C)c1ccc(/C=C2\CCC/C(=C\c3ccccc3)C2=O)cc1	15.4%	12.1%	11.8%	i	18.4µM*	18.4µM*

Source: PubChem BioAssay (National Center for Advancing Translational Sciences (NCATS))
